Most compounds without a hit are left out; they make up all but 3.5% or so of the library.
GPR151 ag = activators of human GPR151. activation, % at 11.2 µM. PathHunter beta-arrestin GPR151 cells, luminescence. AID 1508602. 650,000 compounds, 1% hits. Q8TDV0; in the data active = activation above about 4.9%;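 also: 0% = median of compound wells and 100% = cells with positive control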
FBW7 act = activators of human E3 ligase FBW7; normalized activity (activation), % at 26.1 µM; AlphaScreen FBW7–phospho-cyclin E peptide binding, activator screen; Q969H0; 650,000 compounds, 0.13% hits; AID 1259310; in the data active = normalized activity above about 1.9%;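 also: purified mutant Fbw7 with reduced substrate affinity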
MITF inh = inhibitors of human MITF. O75030. AlphaScreen MITF homodimerization, bead proximity signal. inhibition, % at 2.6 µM. 650,000 compounds, 0.91% hits; in the data active = inhibition above about 50%;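 also: 0% = vehicle wells with protein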
Target sequence (O75030 whole entry, looked up): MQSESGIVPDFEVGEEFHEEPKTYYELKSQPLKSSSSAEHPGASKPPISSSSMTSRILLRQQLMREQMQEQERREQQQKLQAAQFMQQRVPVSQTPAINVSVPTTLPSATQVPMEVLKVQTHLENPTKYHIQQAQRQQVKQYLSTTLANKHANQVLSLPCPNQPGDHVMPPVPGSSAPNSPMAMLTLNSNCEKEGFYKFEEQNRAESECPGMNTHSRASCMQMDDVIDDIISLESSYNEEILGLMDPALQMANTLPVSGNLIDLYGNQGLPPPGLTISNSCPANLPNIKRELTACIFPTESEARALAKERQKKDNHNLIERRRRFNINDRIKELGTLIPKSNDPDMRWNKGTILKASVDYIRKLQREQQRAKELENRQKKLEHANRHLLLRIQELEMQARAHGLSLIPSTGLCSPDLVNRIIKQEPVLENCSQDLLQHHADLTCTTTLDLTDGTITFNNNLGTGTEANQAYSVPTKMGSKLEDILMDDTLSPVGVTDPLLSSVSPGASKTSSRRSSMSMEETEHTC
TEAD-YAP block = TEAD-YAP interaction inhibition. AID 1259422. HEK-TIYL cells, TEAD-Gal4/YAP UAS-luciferase luminescence. 640,000 compounds, 1.4% hits. inhibition, % at 9.12 µM; in the data active = inhibition above about 32%;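 also: 0% = median of test compound wells and 100% = reference inhibitor wells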
GPR151 confirm = confirmation of human GPR151 activators. shares compounds with GPR151 ag. GPR151 PathHunter beta-arrestin cells, luminescence, 90 min; % of EA-reagent control over plate median. activation, % at 11.2 µM. 6,700 tested, under 10 active. AID 1508609;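 active = mean percent activation across replicates above the confirmation screen cutoff of 4.91%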
GPR119 ag = activates human GPR119 in a GPR151 counter-screen. shares compounds with GPR151 ag. activation, % at 11.2 µM. 6,700 compounds, 0.3% hits. GPR119 PathHunter beta-arrestin cells, luminescence, 90 min; 0 = compound-well median, 100 = enzyme-acceptor control. AID 1508611;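 active = mean percent activation in the counterscreen above 29.09%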;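 also: counterscreen on off-target GPR119 to flag nonselective hits from the GPR151 activator screen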
An asterisk follows results filed as active; . = no result given.

SMILES	GPR151 ag	FBW7 act	MITF inh	TEAD-YAP block	GPR151 confirm	GPR119 ag
O=C(CCc1ccccc1)Nc1ccc(S(=O)(=O)N2CCCCCC2)cc1	-1	0	-10	2	.	.
COc1cc2nc(Nc3nc4ccccc4n3C)nc(NCCN3CCOCC3)c2cc1OC	-1	0	11	10	.	.
CC(=O)NN1C(=O)/C(=C/c2cccc(O)c2)SC1=S	6.3*	0	12	7	0	16
CC1=C(c2ccc(C)cc2)S(=O)(=O)N=C1N1CCN(C2CCCCC2)CC1	0	0	7	-11	.	.
CCN1\C(=C/C=C/C=C/C=O)Sc2ccccc21	-1	1	30	-1	.	.
Cc1cc(OCC(=O)NCC(C)CN(C)C)ccc1Cl (centres undefined)	5.8*	0	-12	-4	2	14
CCOC(=O)CSc1nnc(CNC(=O)c2ccc(OC)cc2)n1CC	0	0	16	5	.	.
Cc1cccn2c(CNC3CCOC(C)(C)C3)c(C(=O)N3CCOCC3)nc12 (centres undefined)	4.9*	0	0	-8	0	-4
CC1CN(CCOCCOc2c(Cl)cccc2Cl)CC(C)O1 (centres undefined)	8.4*	0	7	13	0	4
CCOC(=O)c1ccc(Nc2ncnc3c2cnn3Cc2ccccc2)cc1	6.2*	0	25	2	-1	-14
COc1ccccc1C(=O)OCC(=O)Nc1ccc(C#N)cc1	6.1*	0	17	-9	1	1
CC(C)(CO)NC(=O)c1ccc(Cl)cc1Cl	0	0	-15	-5	.	.
O=[N+]([O-])c1cccc(CN2CCN(S(=O)(=O)Cc3ccccc3)CC2)c1	4	0	31	17	.	.
COc1ccc(NC(=O)N2CCN(C/C=C/c3ccccc3)CC2)cc1OC	14*	0	13	12	0	-9
Cc1ncn(-c2ccc(Nc3nccc(-c4cc(F)cc(-c5c(C)n[nH]c5C)c4)n3)cc2)n1	-2	0	8	0	.	.
Cc1ccc(C2CC(C(F)(F)F)n3ncc(C(=O)Nc4cccc(Cl)c4C)c3N2)cc1 (centres undefined)	1	0	-2	-8	.	.
Cc1cccc(NC(=O)CCN2CCN(C/C=C/c3ccccc3)CC2)c1	4.9*	1	17	2	0	-6
OCc1ccccc1-c1cnc2ccc(NCc3cccs3)nn12	0	0	13	4	.	.
COCCNCc1nc2c(c(=O)n(C)c(=O)n2C)n1Cc1ccccc1Cl	5.1*	0	-4	-4	0	15
O=C(Cc1ccccc1)Nc1nnc(Cc2ccccc2)s1	-1	0	6	2	.	.
O=C(Nc1ccc2c(c1)OCO2)C1CC12CCN(C(=O)c1ccc(-n3ccnc3)cc1)CC2 (centres undefined)	2	0	-9	4	.	.
Cc1ccnc(NC(=O)C2CC=CCC2C(=O)O)c1 (centres undefined)	6.3*	0	14	-5	0	-4
CCCNC(=O)Cn1cnc2c(nnn2-c2cc(C)cc(C)c2)c1=O	7.0*	0	0	9	0	-1
COc1ccc(Cl)cc1NC(=O)N(C)Cc1c(C)nn(C)c1C	9.6*	1	-15	-21	1	-2
COC(=O)c1ccc(/C=N/NS(=O)(=O)c2cc(C)ccc2C)cc1	5.9*	0	-9	11	-1	-9
SMILES	GPR151 ag	FBW7 act	MITF inh	TEAD-YAP block	GPR151 confirm	GPR119 ag
Cc1ccc(/C=N/n2c(C)n[nH]c2=S)o1	6.4*	0	-5	4	1	-2
CN(Cc1c(C(=O)N2CCCC2)nc2sccn12)CC(O)c1ccccc1 (centres undefined)	5.8*	0	7	10	1	4
Cn1cc(CN2CCC(c3[nH]ncc3Cc3ccccc3)CC2)cn1	-1	0	12	3	.	.
COc1ccc(-c2cncc(C(=O)NCc3cccc(C(F)(F)F)c3)c2)cc1	1	0	2	-10	.	.
O=C1N=C(N2CCOCC2)S/C1=C\c1cccc2ccccc12	6.1*	0	17	-40	0	-3
OC1CCN(C2CCN(c3nncc(-c4ccc(C(F)(F)F)cc4)n3)CC2)CC1	7.3*	0	-2	19	0	-4

Compound activity: PubChem, The Scripps Research Institute Molecular Screening Center
